Assay results: PubChem BioAssay AID1851 (National Center for Advancing Translational Sciences (NCATS), 2009)
Several values for one entry are separate records, joined by “and”; a condition that tells them apart may be missing. Equal values may be shown once. Among all 16,000 compounds or so, about 5,100 (32%) were called active. About 25% were inconclusive and are not listed. The call rests on the fitted dose curve; in most records, active means well fitted curve in the direction sought with a large enough effect; inconclusive means small, poorly fitted or top-dose-only effect, or effect the other way; inactive means no such curve, though single readings can be large or run the other way. The list shows a part of the results.

What follows are compounds tested against Cytochrome P450 3A4 (Homo sapiens) (UniProt P08684) (assay: Cytochrome panel assay with activity outcomes). Settings: recombinant CYP, pro-luciferin dealkylation, luminescence, p450-cyp3a4; series mostly up to 57.1 µM.
Method: The P450 gene superfamily is involved in the metabolism and clearance of xenobiotics. This assay used various human CYP P450 isozymes to measure the dealkylation of various pro-luciferin substrates to luciferin. The luciferin is then measured by luminescence after the addition of a luciferase detection reagent. Pro-luciferin substrate concentration in the assay was equal to its KM for its CYP P450 isozyme. Inhibitors and some substrates limit the production of luciferin, and decrease measured luminescence.
NCGC Assay Protocol Summary:
1, Reagent, 2 uL, Isozyme and Pro-Luciferin
2, Library compounds, 23 nl, 40 uM to 0.24 nM dilution series
3, Controls, 23 nl, Isozyme specific inhibitor
4, Reagent, 2 uL, NADPH regeneration solution
5, Incubation time, 60 min, Isozyme specific temperature
6, Reagent, 4ul, Detection reagent
7, Incubation time, 20 min, Isozyme specific temperature
8, Detection, 1 sec, ViewLux luminescent read
The luciferase-based P450-GloTM Screening Systems were obtained from Promega (Madison, WI) for CYP 1A2 (V9770), CYP 2C9 (V9790), CYP2 C19 (V9880), CYP 2D6 (V9890), and CYP 3A4 Luciferin-PPXE (V9910) and were adapted for 1,536-well microplates and an automated protocol. The control compounds furafylline for 1A2 (F124), sulfaphenazole for CYP 2C9 (S0758), ketoconazole for CYP 2C19 (K1003), quinidine for 2D6 (Q3625), and ketoconazole for 3A4 (K1003) were purchased from Sigma Aldrich (St. Louis, MO). Recombinant P450 enzymes were obtained from baculovirus constructs expressed in insect cells (BD/Gentest).
Medium-binding white solid Kalypsys plates used. Mixtures kept on ice. 1A2: 10 nM 1A2, 100 uM Luc-ME, 100 mM KPO4; 2C9: 10 nM 2C9, 100 uM Luc-H, 25 mM KPO4; 2C19: 5 nM 2C19, 10 uM Luc-H EGE, 50 mM KPO4; 2D6: 5 nM 2D6, 30 uM Luc-ME EGE, 100 mM KPO4; 3A4: 10 nM, 25 uM Luc-PPXE. All amounts are reflected in their final concentration, working concentration is 2x.
NADPH regeneration solution: 1.3 mM NADP+, 3.3 mM glucose-6-phosphate, 3.3 mM MgCl2, 0.4 U/mL glucose-6-phosphate dehydrogenase for all isozymes, 200 mM KPO4 for 3A4. Mixture prepared at RT but kept on ice during automated run.
RT incubation in auxilliary plate hotel for 1A2, 2D6, and 3A4; 37C for 2C9 and 2C19.
Keywords: P450, CYP1A2, CYP2C19, CYP2C9, CYP2D6, CYP3A4, Luciferase, MLSMR, MLSCN, NIH Roadmap, qHTS, NCGC
On the % scale 0 is the no-effect control and ±100 the full control effect.

Sequence of Cytochrome P450 3A4 (Homo sapiens) (P08684 whole entry, looked up): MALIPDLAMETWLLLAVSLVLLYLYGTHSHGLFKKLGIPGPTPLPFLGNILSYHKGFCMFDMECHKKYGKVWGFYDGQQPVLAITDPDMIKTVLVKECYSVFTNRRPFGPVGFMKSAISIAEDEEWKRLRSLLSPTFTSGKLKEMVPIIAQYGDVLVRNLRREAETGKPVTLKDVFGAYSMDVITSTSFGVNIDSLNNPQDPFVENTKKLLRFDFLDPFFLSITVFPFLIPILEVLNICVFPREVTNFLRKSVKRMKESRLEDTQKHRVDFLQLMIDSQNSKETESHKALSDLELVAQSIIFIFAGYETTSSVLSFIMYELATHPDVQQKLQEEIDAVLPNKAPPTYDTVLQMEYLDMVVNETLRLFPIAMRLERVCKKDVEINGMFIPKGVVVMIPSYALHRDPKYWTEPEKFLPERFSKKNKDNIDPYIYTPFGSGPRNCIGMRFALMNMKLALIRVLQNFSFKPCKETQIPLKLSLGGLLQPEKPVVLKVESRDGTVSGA

Compound | AC50 | activity, negative = inhibition
C=CCn1c(O)c(C(C)=NCCCN2CCOCC2)c(=O)[nH]c1=O |  | inactive
O=C1CCCN1CC#CCN1CCCC1 |  | inactive
CCN1C[C@]2(COC)CC[C@H](O)[C@@]34[C@@H]5C[C@H]6[C@@H](OC)[C@H]5[C@](O)(C[C@@H]6OC)[C@@](O)([C@@H](OC)[C@H]23)[C@@H]14 |  | inactive
CCn1cnc2c(Nc3cccc(Cl)c3)nc(N[C@@H]3CCCC[C@H]3N)nc21 | 12.6 µM (active) | 
CC(C)(C)c1o[nH]c(=O)c1C[C@H](N)C(=O)O |  | inactive
CC(C)C(=O)CP(=O)(O)O |  | 2.74% [at 11.4 µM] (inactive)
CC(C)CC(=O)C[C@H](O)C(Cl)(Cl)Cl |  | 1.61% [at 11.4 µM] (inactive)
N[C@@]1(C(=O)O)CC[C@H](C(=O)O)C1 |  | inactive
C[C@H](CCC(=O)O)[C@H]1CC[C@]2(C)[C@@H]3C(=O)C[C@H]4C(C)(C)[C@@H](O)CC[C@]4(C)[C@H]3C(=O)C[C@@]12C |  | -2.04% [at 11.4 µM] (inactive)
CNCCCc1ccccc1 |  | inactive
CC[C@H]1C(=O)OC[C@H]1Cc1cncn1C | 10 µM (active) and 3.16 µM (active) | 
CN1CCCC2(CCN(C(=O)c3ccncc3)CC2)C1 |  | inactive
CNCCc1c[nH]c2ccc(O)cc12 |  | inactive
C[C@@H]1[C@@H]2Cc3ccc(O)cc3[C@@]1(C)CCN2CC1CC1 |  | inactive
NNC(=O)c1ccc(O)cc1 | 5.01 µM (active) | 
O=S1(=O)N(CCN2CC=C(c3c[nH]c4cc(F)ccc34)CC2)c2cccc3c2N1CCC3 | 5.01 µM (active) | 
Cn1c(=O)c2[nH]cnc2n(C)c1=O.[CH2-][C@H](Cc1cccc2cc(C(=O)O)c(=O)oc12)OC.[Hg].[OH-] |  | 12.4% [at 11.4 µM] (inactive)
O=c1[nH]oc2c1CCNC2 |  | inactive
CC(C)C[C@H]1C(=O)N2CCC[C@@H]2[C@@]2(O)O[C@](NC(=O)[C@@H]3C=C4c5cccc6[nH]cc(c56)C[C@@H]4N(C)C3)(C(C)C)C(=O)N12 | 2 µM (active) | 
CCc1ccc(CCN2CCCCC2)nc1 |  | -16.1% [at 11.4 µM] (inactive)
COc1ccc(OC)c([C@H](O)[C@H](C)N)c1 |  | inactive
C(#CCN1CCCC1)CN1CCCC1 |  | inactive
CN1CCc2cc3c(cc2[C@@H]1[C@@H]1OC(=O)c2c1ccc1c2OCO1)OCO3 | 0.794 µM (active) | 
CCCc1cc2c(n1CCO)C(C)C1CN(C(=O)c3ccccc3)C(C)(C(=O)OC)C21 (stereo unspecified) | 10 µM (active) | 
OC1(c2ccc(F)cc2)CCNC1 (stereo unspecified) |  | inactive
O=C(c1cc2cc3ccc(Cl)cc3nc2o1)N1CCC2(CC1)OCCO2 |  | inactive
